IMPase Li inh – cell-permeable IMPase inhibitors with lithium potentiation. CHO-M1 cells, IP1 TR-FRET (IP-One), carbachol + lithium. Potency, µM (titrated, usually from 59.4 µM), without a hit: at the highest dose activity, negative = IMPase inhibition, usual class: inhibitors. AID 1457. 0.35% of 210,000 active;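 also: IP1 builds up when IMPase is blocked and the TR-FRET signal falls; plate controls were basal vehicle for no effect and high inhibitor control for full effect; nearly all actives have a fitted effect of over 50% in size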
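CHO-M1, 2000 cells/well, 16–30 h culture; cpd + low Li+, 30 min 37C; lysis with d2-IP1/Eu-anti-IP1 Ab, 10 min RT; TR-FRET 665/620 ratio and 620 channel; AC50 via Hill.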
ERK EGF inh – blocks ERK signaling stimulated by EGF; 0.41% of 130,000 active; AID 1454; Potency, µM (doses to about 11.5 µM), for the others: at the highest dose activity change, negative = inhibition, most hits filed as inhibitors; HEK293-V1b, EGF-stimulated phospho-ERK AlphaScreen;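 also: plate controls were stimulated vehicle wells for no effect and unstimulated vehicle basal for full effect; nearly all actives have a fitted effect of over 55% in size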
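In this qHTS, HEK293 cells with stable type-1 vasopressin (V1b) receptor were exposed to compound at 37C for 30 min, stimulated 5 min with EGF at 25 nM, lysed, and probed for phospho-ERK by AlphaScreen.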
NPSR antag – antagonists of human neuropeptide S receptor cAMP signaling. Q6W5P4. CHO-NPSR cells, cAMP TR-FRET, antagonist mode. Potency, µM (top dose mostly 38.3 µM), without a hit: top-dose activity change, negative = inhibition, actives largely listed as inhibitors. 1% of 220,000 active; also: nearly all actives have a fitted effect of over 50% in size
Target sequence (Q6W5P4 whole entry, looked up): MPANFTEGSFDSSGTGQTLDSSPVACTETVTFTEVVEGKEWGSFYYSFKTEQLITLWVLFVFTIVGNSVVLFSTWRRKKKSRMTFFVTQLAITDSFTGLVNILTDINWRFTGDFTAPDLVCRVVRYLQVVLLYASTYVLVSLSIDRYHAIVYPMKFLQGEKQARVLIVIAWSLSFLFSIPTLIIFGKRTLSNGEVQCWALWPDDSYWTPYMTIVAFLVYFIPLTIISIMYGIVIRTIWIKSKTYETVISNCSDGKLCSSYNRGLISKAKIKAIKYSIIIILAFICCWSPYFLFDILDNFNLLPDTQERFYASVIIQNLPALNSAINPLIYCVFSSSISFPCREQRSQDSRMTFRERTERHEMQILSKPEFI
Active calls of the source: *; ! = not confirmed by another sample; [ ] = another dose, or the depositor's remark. The sample as a whole holds a higher share of hits than the screen did. Calls follow the shape of the dose curve; as a rule, active = well fitted curve in the direction sought with a large enough effect; inconclusive = small, poorly fitted or top-dose-only effect, or another doubt; inactive = no such curve, though single readings can be large; an effect the other way counts as inactive or inconclusive. Unless noted, % is scaled to controls: 0 for no effect and ±100 for the full control effect; potency is read from the fitted curve at half-maximal effect.

For Nc1c(C(=O)Nc2ccccc2F)sc2nc(Cc3ccccc3)cc(C(F)(F)F)c12 the results were IMPase Li inh 10µM* and NPSR antag inconclusive.
`O=[N+]([O-])c1cccc(-c2ccc(C(=S)N3CCN(c4ccccc4)CC3)o2)c1` gave ERK EGF inh 25µM* and NPSR antag -16%.
`C#CC(=O)N(c1cc(OC)ccc1OC)C(C(=O)NC1CCCC1)c1cccs1` (stereo not drawn) gave IMPase Li inh 18%[38.3 µM] and NPSR antag 10µM*.
Screening N#CCCn1c(=O)c(-c2ccc(Cl)cc2)nc2cnc(N3CCOCC3)nc21 returned IMPase Li inh -5%.
COC(=O)c1cc(C)sc1NC(=O)CCCC(=O)O was read as IMPase Li inh 18%[38.3 µM] and NPSR antag -7%[46.1 µM].
CCN(CC)CCCNC(=O)c1cc2c(-c3ccc(Cl)cc3)nn(C)c2s1 was read as IMPase Li inh 17%[38.3 µM] and NPSR antag inconclusive.
O=C1C=CC(=O)C(C2=C3C(=O)N(CCc4ccccc4)CC(=O)N3CCC2)=C1 was read as IMPase Li inh 27%, ERK EGF inh inconclusive and NPSR antag 10µM*.
`Cc1cc(C(F)(F)F)c2c(N)c(C(=O)Nc3cc(C)on3)sc2n1` gave IMPase Li inh 11µM* and NPSR antag inconclusive.
Screening CC1=CC2=NC(=O)/C(=C\c3cccn3CCOc3ccccc3C)C(=N)N2O1 returned IMPase Li inh 5%, ERK EGF inh -6%[57.5 µM] and NPSR antag 10µM*.
Screening CC(=O)Nc1nc(NC(C)=O)c2[nH]c(CO)nc2n1 returned IMPase Li inh -6%.
For N#CC1=C2SCN(Cc3ccccc3)CN2C(=O)CC1c1cccs1 (stereo not drawn) the results were IMPase Li inh 11µM* and NPSR antag inconclusive.
Screening CC1(C)Oc2ccc(C#N)cc2[C@@H](OC2=CC(=O)CC2)[C@@H]1O returned IMPase Li inh -5%.
Screening COC(=O)c1sccc1NC(=O)C1CC=CCC1C(=O)O (stereo not drawn) returned IMPase Li inh 10µM* and NPSR antag inconclusive.
`COc1ccc2c(c1)-c1nc(/N=C/c3ccccc3O)sc1CC2` gave IMPase Li inh -1%, ERK EGF inh 9% and NPSR antag 12%.
CCCCC[C@H](O)/C=C/[C@@H]1[C@@H](C/C=C\CCCC(=O)O)[C@@H](O)C[C@@H]1O was read as IMPase Li inh 18% and ERK EGF inh 8%.
Screening O=S(=O)(c1ccccc1)N1CCC[C@@]2(CCN(c3ccncc3)C2)C1 returned IMPase Li inh 15% and ERK EGF inh 2%.
Screening C[C@H]1Cc2c(COc3ccccc3)nc3c(c2CO1)CN(S(=O)(=O)c1ccc(Cl)c2nonc12)CC3 returned IMPase Li inh 5%.
Cc1cc(NC(=O)c2sc(Nc3ccc(F)cc3)nc2N)no1 was read as IMPase Li inh -4%, ERK EGF inh -8% and NPSR antag -24%.
Cc1ccc(-c2ccc(C(=O)O)c(C)n2)cc1 was read as IMPase Li inh 3%, ERK EGF inh -4% and NPSR antag 4%.
O=C(CCS(=O)(=O)c1ccccc1)Nc1ccc(-c2nc3ccccc3s2)c(O)c1 was read as IMPase Li inh 11µM*, ERK EGF inh -11% and NPSR antag -60%.
`COC(=O)[C@@H]1C[C@H]1[C@@H](N)c1ccccc1` gave IMPase Li inh 2% and ERK EGF inh 6%.
Screening CCNc1ncc2nc(-c3ccc(Cl)cc3)c(=O)n(C3CC3)c2n1 returned IMPase Li inh 5µM* and ERK EGF inh -3%.
NCC(=O)NC1(C(=O)O)CCCC1 was read as IMPase Li inh 11%.
`Cn1c(-c2c(N)n(CCc3ccccc3)c3nc4ccccc4nc23)nc2ccccc21` gave IMPase Li inh -18%[38.3 µM] and NPSR antag -15%[46.1 µM].
CCOC(=O)c1c(-c2cccs2)csc1NC(=O)CCCC(=O)O was read as IMPase Li inh 10µM* and NPSR antag -12%[46.1 µM].
CC(Sc1cnc2ccccc2n1)C(=O)O (stereo not drawn) was read as IMPase Li inh 13µM* and NPSR antag inconclusive.
For Cc1ccccc1-n1c(SCC(N)=O)nc2sc(-c3ccccc3)cc2c1=O the results were IMPase Li inh 10%[38.3 µM] and NPSR antag inconclusive.
`O=C(Nc1cccnc1)c1cccc(S(=O)(=O)N2CCc3ccccc32)c1` gave IMPase Li inh -1%, ERK EGF inh 1% and NPSR antag -15%.
`C=CCSc1nc(-c2ccccc2)c(C#N)c(=O)[nH]1` gave IMPase Li inh inconclusive and NPSR antag -12%[46.1 µM].
Screening O=c1c(-c2cccs2)nc2cnc(N3CCNCC3)nc2n1CCc1ccccc1 returned IMPase Li inh 18%.
Cc1cc(N2C(=O)C(O)=C(C(=O)c3cccs3)C2c2cccc(O)c2)no1 (stereo not drawn) was read as IMPase Li inh -28%[38.3 µM] and NPSR antag -2%[46.1 µM].
O=[N+]([O-])c1cc(Cl)c(Cl)c(Cl)c1Cl was read as IMPase Li inh -9%.
For COC/C=C/C1=CC2=CC(=O)C(C)(OC(=O)c3cnc4ccccc4n3)C(=O)C2=CN1Cc1ccc2c(c1)OCO2 (stereo not drawn) the results were IMPase Li inh 2%.
Screening COc1ccc(-c2nc3cnc(N4CCN(C)CC4)nc3n(Cc3cccc(OC)c3)c2=O)cc1 returned IMPase Li inh 29%.
CN(C)CN1CSC(=S)N(CN(C)C)C1 was read as IMPase Li inh -16%.
For CCn1c(=O)n(CCOC)c(=O)c2c3c(sc21)CCCC3 the results were IMPase Li inh 1%, ERK EGF inh 2% and NPSR antag -10%[46.1 µM].
For CN(C)c1ccc(N=Nc2ccccc2C(=O)OCC(=O)NCC2CCCCC2)cc1 the results were IMPase Li inh 10%, ERK EGF inh 13µM* and NPSR antag -49%.
Screening O=C(N/N=C\c1cn(-c2ccccc2)nc1-c1ccccc1)c1ccc(Br)o1 returned IMPase Li inh 14%[38.3 µM] and NPSR antag -29%[46.1 µM].
`N[C@@](CC(=O)O)(Cc1ccccc1)C(=O)O` gave IMPase Li inh 0%.
`CSc1ccc2c(c1)N(CC[C@H]1CCCCN1C)c1ccccc1S2` gave IMPase Li inh 18% and ERK EGF inh -7%[25.7 µM].
CN(C)c1ccc(N=Nc2ccccc2C(=O)OCC(=O)N(C)C2CCCCC2)cc1 was read as IMPase Li inh 7%, ERK EGF inh inconclusive and NPSR antag -41%.
For O=C(Nc1nc(-c2cccs2)cs1)c1cccc(S(=O)(=O)N2CCCCCC2)c1 the results were IMPase Li inh 24%[38.3 µM] and NPSR antag 10µM*.
For COc1cccc(Cn2c(=O)c(-c3cccs3)nc3cnc(Nc4ccccc4)nc32)c1 the results were IMPase Li inh -18% and ERK EGF inh 4%.

Source: PubChem
